These results are taken from the supplement of paper PMC9694430.

The subject of this assay is LOC_OS02G08530-cb003. Nature of the assay: thermal shift delta Tm vs DMSO control; higher = stronger stabilization (binding). The following applies: 12.5 µM; protein concentration 2 µM. The procedure, abridged:
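Purified, E. coli-expressed rice kinase domain constructs were tested by differential scanning fluorimetry in 96-well plates: 19.5 μl of 2 μM kinase in 100 mM potassium phosphate pH 7.5, 150 mM NaCl, 10% glycerol, 5 × SYPRO Orange, plus compound in DMSO. Fluorescence was read from 25°C to 95°C at 0.05°C/s. Melting temperatures came from Boltzmann fits, and the shift is the triplicate mean relative to protein with DMSO alone.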
Turning to `CCNC(=O)Nc1ccc(-c2nc(N3CCOC[C@@H]3C)c3c(n2)C(C)(C)S(=O)(=O)C3)cc1`, the “thermal shift delta Tm” value was 0.6 °C.
Under `CN1CCN(c2ccc(OC(F)(F)F)c(Nc3ncc4c(n3)-c3c(c(C(N)=O)nn3CCO)CC4)c2)CC1` stands 1.25 °C; under `C[C@@H](Oc1cc(-n2cnc3ccc(CN4CCN(C)CC4)cc32)sc1C(N)=O)c1ccccc1C(F)(F)F`, 3.01 °C; under `COc1cc(OC)cc(-c2cc3cnc(N)nc3nc2NC(=O)NC(C)(C)C)c1`, 0.52 °C.
Under `COC(=O)c1ccc2c(c1)NC(=O)/C2=C(\Nc1ccc(N(C)C(=O)CN2CCN(C)CC2)cc1)c1ccccc1` [Nintedanib (BIBF 1120)] stands 3.05 °C; under `Cc1[nH]c(/C=C2\C(=O)Nc3ccccc32)c(C)c1CCC(=O)O` [Orantinib (TSU-68, SU6668)], 4.91 °C; under `NC1(c2ccc(-c3nc4ccn5c(=O)[nH]nc5c4cc3-c3ccccc3)cc2)CCC1`, 0.46 °C.
Under `N#Cc1ccc2[nH]c(O)c(-c3ccc(CN4CCOCC4)cn3)c2c1` stands 1.04 °C; under `C=C[C@@](C)(/C=C/c1ccc(O)cc1)CCC=C(C)C` [Bakuchiol], 0.6 °C; under `Cn1cnc2c(F)c(Nc3ccc(Br)cc3F)c(C(=O)NOCCO)cc21`, 0.93 °C.
On to `CC(C)(C)c1nc(-c2ccc(NC(=O)Nc3cccc(C(F)(F)F)c3)c3ccccc23)c2c(N)nccn12` [kira6], for which the “thermal shift delta Tm” value stood at 2.22 °C.
The same measure for `CC1=C(C(=O)Nc2cc3cn[nH]c3cc2F)C(c2ccc(C(F)(F)F)cc2)CC(=O)N1` (stereo not drawn): 0.55 °C.
Under `Cc1cn(-c2cc(NC(=O)c3ccc(C)c(Nc4nccc(-c5cnccn5)n4)c3)cc(C(F)(F)F)c2)cn1` [Radotinib] stands 0.67 °C.
